In PubChem BioAssay (NCATS):
Inconclusive results are not listed. Active and inactive are the calls of the source. Unless noted, calls follow the shape of the dose curve; as a rule, active = well fitted curve in either direction with a large enough effect (not every such curve was filed as active); inconclusive = small, poorly fitted or top-dose-only effect, or another doubt; inactive = flat fitted curve, though single readings scatter.

What was measured:
[1] = target: Lysosomal acid glucosylceramidase (Homo sapiens) (UniProt P04062); test: Glucocerebrosidase-p2 (AID 348; in the data active = potency below about 10 µM; also: potency is read from the fitted curve at half-maximal effect); conditions: purified GBA, blue fluorogenic substrate, 40 min
Procedure, shortened: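 Compounds titrated from 0.6 nM upwards against 0.2 nM enzyme in pH 5.9 citric acid/KH2PO4, taurocholate, tween-20; blue fluorogenic substrate 80 uM, 40 min room temperature, stopped and read Ex 365/Em 440 for AC50.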

[2] = AP1 Signaling Pathway (AID 357); also: % is scaled to controls: 0 for no effect and ±100 for the full control effect
Procedure, shortened: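 AP-1-bla ME-180 cells with beta-lactamase reporter under AP-1 response element, stimulated with EC50 EGF; compounds titrated, 5 hours at 37 degrees Celsius. CCF4 read at 460/530 nm ratio; positive and negative modulators judged by AC50.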

[3] = NFAT Signaling Pathway (AID 444); conditions: Jurkat NFAT-bla M1, carbachol, beta-lactamase ratio, 5 h; at 7.69 µM (top of the series);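 also: carbachol stimulus at about its EC50 of 1 µM final; % is scaled to controls: 0 for no effect and ±100 for the full control effect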
Procedure, shortened: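 Jurkat cells carrying an NFAT-driven β-lactamase reporter and co-transfected muscarinic M1 receptor were treated with compound plus carbachol (1 uM final, an EC50 level) for 5 h at 37 °C. CCF4 loading followed for 1 h at RT; 460/530 nm ratio gave %activity.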

[4] = Stat Signaling Pathway (AID 446);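 also: ME-180 cervical cancer cells given 40 pM IL-6 alongside compound; SIE-controlled beta-lactamase reporter measured as 460/530 nm FRET emission ratio; % is scaled to controls: 0 for no effect and ±100 for the full control effect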
Procedure, shortened: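 Screening format detects activators and inhibitors alike: ME-180 SIE-bla cells stimulated at 40 pM IL-6 for 5 hrs with compound, then dual-emission beta-lactamase read at 405 nm excitation.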

[5] = target: Glucocorticoid receptor (Homo sapiens) (UniProt P04150); test: GR-EFC Redistribution (AID 451; calls by dose curve; also: potency is read from the fitted curve at half-maximal effect); conditions: CHO-K1 GR-EFC translocation, beta-gal luminescence, 2 h
Procedure, shortened: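 CHO-K1 cells stably expressing nuclear-localized β-gal enzyme acceptor and GR fused C-terminally to the enzyme donor fragment; ligand-driven nuclear translocation restores β-gal by complementation. Compounds titrated up to 46 uM final, 2 h at 37 °C; luminescence read.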

[6] = target: Mitogen-activated protein kinase 10 (Mus musculus) (UniProt Q61831); test: JNK3 AlphaScreen Assay (AID 530);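 also: kinase came from lysate of stimulated human HepG2 cells; signal reports phosphorylation of biotinylated GST-cJun 1-79 at Ser73 with 10 µM ATP; % is scaled to controls: 0 for no effect and ±100 for the full control effect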
Procedure, shortened: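 Inhibitors reduce antibody binding to phosphorylated biotin-cJun, lowering AlphaScreen luminescence. Lysates from HepG2 cells pre-activated by IL-1beta plus TNF-alpha supplied JNK3; compounds were titrated.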

[7] = target: 3',5'-cyclic-AMP phosphodiesterase 4B (Homo sapiens) (UniProt Q07343); test: qHTS Assay for Inhibitors of PDE-IV (AID 607; active = well fitted activation curve with a large enough effect in the main read-out, with a control signal flat, not every such curve was filed as active; also: % of control where 0% means no effect)
Procedure, shortened: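 The readout is membrane depolarisation from a cAMP-sensing CNG channel, detected with a potential dye at ex 535/em 590. Cells were HEK293-derived (endogenous PDE-IV) at 1000 cells/well, titrated up to 22.9 uM final.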

[8] = Primary qHTS for small molecule stabilizers of the endoplasmic reticulum resident proteome: Secreted ER Calcium Modulated Protein (SERCaMP) assay (AID 1508630; active = well fitted curve in the direction sought with a large enough effect; an effect the other way counts as inactive or inconclusive; also: % is scaled to controls: 0 for no effect and ±100 for the full control effect)
Procedure, shortened: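 GLuc-SERCaMP-expressing SH-SY5Y cells, pretreated 16 h with compound, are challenged with thapsigargin to empty ER calcium stores; after 4 h, coelenterazine is added directly to the medium and luminescence is imaged.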

[9] = system: HIV-1 nucleocapsid protein NCp7 (binding to TG oligonucleotide); test: HIV Nucleocapsid (AID 346; call rule not given here;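 also: potency is read from the fitted curve at half-maximal effect; potency is for inhibitors that block NC binding and lower polarization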); conditions: HIV-1 NC / fluorescein-TGTGTGTG probe, fluorescence polarization
Procedure, shortened: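 Inhibition of nucleocapsid binding to single-stranded 5'-TGTGTGTG probe (10 nM) was measured by fluorescence polarization after 1 hr at room temperature with 100 nM protein under high-salt, zinc-containing, reducing conditions.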

[10] = target: Cytochrome P450 1A2 (Homo sapiens) (UniProt P05177); test: p450-cyp1a2 (AID 410; calls by dose curve; also: potency is read from the fitted curve at half-maximal effect)
Procedure, shortened: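 20nM CYP1A2 with 100uM Luciferin-ME (at Km) in 100mM KPO4; compound preincubated 10 min, NADPH regeneration added, 60 min at room temperature. Luciferin quantified by luminescence after detection reagent; normalized to 57 uM furafylline.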

[11] = target: Cytochrome P450 3A4 (Homo sapiens) (UniProt P08684); test: qHTS Assay for Activators of Cytochrome P450 3A4 (AID 885; active = well fitted curve in the direction sought with a large enough effect; an effect the other way counts as inactive or inconclusive; also: nearly all actives have a fitted effect of over 65% in size)
Procedure, shortened: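 Steps: enzyme/substrate mix dispensed; compound added, 10 min RT; NADPH regeneration solution added, 60 min RT; luciferin detection buffer stops reaction; 20 min later luminescence measured.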

[12] = qHTS Assay for Lipid Storage Modulators (AID 1519; calls by dose curve); conditions: Drosophila S3 cells, BODIPY lipid droplet/cell ratio, laser cytometry, cells loaded with oleic acid
Procedure, shortened: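 Cells seeded at 5,000 per well were treated with compounds over a concentration series and loaded with oleic acid (400 uM, as added). Lipid droplet fluorescence (488 nm excitation, 500-530 nm channel) was read by laser-scanning cytometry and normalized to 20 uM Triacsin C.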

[13] = target: DNA repair nuclease/redox regulator APEX1 (Homo sapiens) (UniProt P27695); test: qHTS Validation Assay for Inhibitors of the Human Apurinic/apyrimidinic Endonuclease 1 (APE1) (AID 1705; active = well fitted curve in the direction sought with a large enough effect; an effect the other way counts as inactive or inconclusive)
Procedure, shortened: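 Substrate: 50 nM final fluorophore/quencher THF-abasic duplex. Enzyme preincubated with compounds 15 min, RT. Progress derived from fluorescence difference, third minus first kinetic read.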

[14] = qHTS for differential inhibitors of proliferation of Plasmodium falciparum line W2 (AID 1883; active = well fitted curve in the direction sought with a large enough effect; an effect the other way counts as inactive or inconclusive;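 also: potency is read from the fitted curve at half-maximal effect; parasites grown with compound for 72 h before lysis and staining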); conditions: Potency: Plasmodium falciparum W2 proliferation inhibition
[15] = Validation screen for small molecules that induce DNA re-replication in MCF 10A normal breast cells (AID 463097; active = well fitted curve in the direction sought with a large enough effect; an effect the other way counts as inactive or inconclusive; also: 0% is about no effect; nearly all actives have a fitted effect of over 60% in size)
Procedure, shortened: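 Following 48 hr compound incubation (37 C, 5% CO2), MCF 10A cells receive Hoechst for 40 min at 37 C. Nuclei are then scanned (excitation 405 nm, emission 500-530 nm) for total fluorescence intensity.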

[16] = measured here: cell count channel max response
[17] = measured here: lipid channel max response

Chain of Lysosomal acid glucosylceramidase (Homo sapiens) (P04062 whole entry, looked up): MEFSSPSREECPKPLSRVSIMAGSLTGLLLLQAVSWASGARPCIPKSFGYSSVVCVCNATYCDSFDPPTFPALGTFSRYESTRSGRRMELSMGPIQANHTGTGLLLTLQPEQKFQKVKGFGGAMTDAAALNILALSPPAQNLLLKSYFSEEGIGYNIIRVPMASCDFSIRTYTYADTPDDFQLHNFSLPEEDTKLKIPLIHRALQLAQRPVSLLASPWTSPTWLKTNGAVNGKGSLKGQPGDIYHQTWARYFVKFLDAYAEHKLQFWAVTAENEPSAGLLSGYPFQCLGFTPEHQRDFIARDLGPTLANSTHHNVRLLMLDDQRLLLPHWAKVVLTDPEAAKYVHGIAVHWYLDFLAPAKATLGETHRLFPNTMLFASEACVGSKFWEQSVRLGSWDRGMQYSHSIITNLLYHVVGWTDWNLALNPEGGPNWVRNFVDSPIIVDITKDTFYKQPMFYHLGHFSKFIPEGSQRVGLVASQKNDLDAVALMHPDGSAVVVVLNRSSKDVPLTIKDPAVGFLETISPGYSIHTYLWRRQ
Chain of 3',5'-cyclic-AMP phosphodiesterase 4B (Homo sapiens) (Q07343 whole entry, looked up): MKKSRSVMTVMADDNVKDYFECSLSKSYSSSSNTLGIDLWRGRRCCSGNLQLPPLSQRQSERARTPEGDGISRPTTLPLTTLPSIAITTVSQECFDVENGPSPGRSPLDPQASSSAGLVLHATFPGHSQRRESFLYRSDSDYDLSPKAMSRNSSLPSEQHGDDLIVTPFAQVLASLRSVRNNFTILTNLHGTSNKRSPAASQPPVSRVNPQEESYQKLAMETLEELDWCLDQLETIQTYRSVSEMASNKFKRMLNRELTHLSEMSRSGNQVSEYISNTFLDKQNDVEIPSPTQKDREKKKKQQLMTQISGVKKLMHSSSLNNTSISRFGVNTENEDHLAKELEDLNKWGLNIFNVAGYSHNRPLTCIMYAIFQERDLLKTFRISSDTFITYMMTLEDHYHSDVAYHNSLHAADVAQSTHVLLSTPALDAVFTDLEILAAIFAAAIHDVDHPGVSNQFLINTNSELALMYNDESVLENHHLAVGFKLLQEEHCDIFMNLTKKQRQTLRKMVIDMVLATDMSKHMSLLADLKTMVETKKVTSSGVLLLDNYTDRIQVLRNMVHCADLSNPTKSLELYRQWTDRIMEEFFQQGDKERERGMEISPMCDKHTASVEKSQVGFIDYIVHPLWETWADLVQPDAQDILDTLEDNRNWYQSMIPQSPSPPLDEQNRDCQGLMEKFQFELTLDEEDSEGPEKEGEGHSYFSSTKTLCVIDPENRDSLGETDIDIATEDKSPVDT
Chain of Glucocorticoid receptor (Homo sapiens) (P04150 whole entry, looked up, the tested form may be a part): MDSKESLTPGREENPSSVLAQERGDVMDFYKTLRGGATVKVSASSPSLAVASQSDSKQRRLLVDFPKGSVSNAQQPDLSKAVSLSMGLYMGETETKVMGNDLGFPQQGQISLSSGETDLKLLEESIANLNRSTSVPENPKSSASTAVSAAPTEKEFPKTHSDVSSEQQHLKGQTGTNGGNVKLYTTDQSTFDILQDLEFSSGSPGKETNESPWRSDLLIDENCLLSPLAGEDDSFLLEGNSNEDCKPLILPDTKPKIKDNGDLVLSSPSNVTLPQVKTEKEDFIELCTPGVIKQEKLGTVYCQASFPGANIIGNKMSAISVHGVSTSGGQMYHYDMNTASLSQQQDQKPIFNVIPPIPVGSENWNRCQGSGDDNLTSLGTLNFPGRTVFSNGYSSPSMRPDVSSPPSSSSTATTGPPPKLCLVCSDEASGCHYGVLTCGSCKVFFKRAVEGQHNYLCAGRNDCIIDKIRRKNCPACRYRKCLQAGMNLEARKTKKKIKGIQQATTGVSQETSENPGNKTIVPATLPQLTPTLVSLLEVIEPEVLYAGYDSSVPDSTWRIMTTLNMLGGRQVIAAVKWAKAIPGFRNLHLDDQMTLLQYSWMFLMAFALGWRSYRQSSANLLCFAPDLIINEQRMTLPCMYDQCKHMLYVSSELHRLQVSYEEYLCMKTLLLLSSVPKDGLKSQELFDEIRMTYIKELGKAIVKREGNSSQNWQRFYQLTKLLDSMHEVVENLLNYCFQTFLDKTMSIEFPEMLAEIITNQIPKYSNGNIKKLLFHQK
Chain of Cytochrome P450 3A4 (Homo sapiens) (P08684 whole entry, looked up): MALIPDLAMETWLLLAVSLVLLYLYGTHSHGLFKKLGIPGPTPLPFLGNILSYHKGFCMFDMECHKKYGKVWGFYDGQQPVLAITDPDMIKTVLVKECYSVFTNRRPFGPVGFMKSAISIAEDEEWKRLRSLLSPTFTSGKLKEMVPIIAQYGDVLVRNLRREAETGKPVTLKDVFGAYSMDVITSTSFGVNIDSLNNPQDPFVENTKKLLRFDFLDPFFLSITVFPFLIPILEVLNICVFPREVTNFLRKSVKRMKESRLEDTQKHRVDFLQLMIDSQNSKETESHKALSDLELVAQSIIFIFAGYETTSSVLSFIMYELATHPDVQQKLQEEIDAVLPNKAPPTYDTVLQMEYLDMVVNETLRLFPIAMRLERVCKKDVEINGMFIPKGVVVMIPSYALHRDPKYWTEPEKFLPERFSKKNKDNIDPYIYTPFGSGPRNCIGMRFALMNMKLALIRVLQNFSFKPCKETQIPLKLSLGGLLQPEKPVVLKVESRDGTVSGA
Chain of DNA repair nuclease/redox regulator APEX1 (Homo sapiens) (P27695 whole entry, looked up): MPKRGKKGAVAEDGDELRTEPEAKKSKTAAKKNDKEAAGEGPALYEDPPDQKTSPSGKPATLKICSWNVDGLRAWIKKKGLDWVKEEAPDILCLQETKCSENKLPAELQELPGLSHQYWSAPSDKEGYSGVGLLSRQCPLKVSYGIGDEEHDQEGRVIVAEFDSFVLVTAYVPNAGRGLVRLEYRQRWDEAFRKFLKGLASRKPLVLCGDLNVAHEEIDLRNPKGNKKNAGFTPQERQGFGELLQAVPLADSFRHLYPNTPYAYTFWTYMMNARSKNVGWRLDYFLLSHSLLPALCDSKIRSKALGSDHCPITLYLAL
Chain of Cytochrome P450 1A2 (Homo sapiens) (P05177 whole entry, looked up): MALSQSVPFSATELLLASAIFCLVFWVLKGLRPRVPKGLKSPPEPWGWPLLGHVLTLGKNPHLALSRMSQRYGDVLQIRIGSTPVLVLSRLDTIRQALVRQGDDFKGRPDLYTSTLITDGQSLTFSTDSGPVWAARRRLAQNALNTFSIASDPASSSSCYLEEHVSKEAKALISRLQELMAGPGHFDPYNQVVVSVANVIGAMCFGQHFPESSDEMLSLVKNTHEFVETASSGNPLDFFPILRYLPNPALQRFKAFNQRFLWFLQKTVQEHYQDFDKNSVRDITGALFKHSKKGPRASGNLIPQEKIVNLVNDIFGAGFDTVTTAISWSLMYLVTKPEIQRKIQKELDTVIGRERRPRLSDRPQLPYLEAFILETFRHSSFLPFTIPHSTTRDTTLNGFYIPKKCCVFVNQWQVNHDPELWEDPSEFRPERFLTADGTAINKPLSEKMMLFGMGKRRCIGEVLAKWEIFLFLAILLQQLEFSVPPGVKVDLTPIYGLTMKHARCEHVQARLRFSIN

Question: What does the source list for COc1ccc(NC(=O)N2CC3(CCN(C(=O)Oc4ccccc4)CC3)C2)cc1?
Answer: Potency [1]: > 11.4 µM (inactive); outcome [2]: inactive; activity change, negative = inhibition [3]: 3.27% (inactive); outcome [4]: inactive; Potency [5]: > 46 µM (inactive); outcome [6]: inactive; Potency [7]: inactive; outcome [8]: inactive

Question: For O=C(Oc1ccccc1)N1CCC[C@@]2(CCN(Cc3ccccc3)C2)C1, which Potency [9] is on record?
Answer: > 20 µM (inactive)

Question: And the Potency [1]?
Answer: > 11.4 µM (inactive)

Question: And the outcome [2]?
Answer: inactive

Question: And the Potency [10]?
Answer: 15.8 µM (active)

Question: And the outcome [4]?
Answer: inactive

Question: And the Potency [5]?
Answer: > 46 µM (inactive)

Question: And the outcome [6]?
Answer: inactive

Question: What about the Potency [7] of the same molecule?
Answer: inactive

Question: And the Potency [11]?
Answer: inactive

Question: What about the outcome [8] of the same molecule?
Answer: inactive

Question: For COc1ccc2cc1Oc1ccc(cc1)C[C@H]1c3cc(c(OC)cc3CCN1C)Oc1c(OC)c(OC)cc3c1[C@@H](C2)N(C)CC3, which activity change, negative = inhibition ([12]; at 25.7 µM (top of the series)) is on record?
Answer: -4.24% (inactive)

Question: What about the max response [12, 16] of the same molecule?
Answer: -9.67%

Question: And the max response [12, 17]?
Answer: -10.6%

Question: For N#Cc1ccc(CN2CC3(CCNCC3)C2)cc1, which Potency [1] is on record?
Answer: > 11.4 µM (inactive)

Question: And the outcome [2]?
Answer: inactive

Question: And the outcome [4]?
Answer: inactive

Question: What about the Potency [5] of the same molecule?
Answer: > 46 µM (inactive)

Question: And the outcome [6]?
Answer: inactive

Question: What about the Potency [7] of the same molecule?
Answer: inactive

Question: And the activity change, negative = inhibition ([12]; at 57.5 µM (top of the series))?
Answer: -3.34% (inactive)

Question: What about the max response [12, 16] of the same molecule?
Answer: -8.82%

Question: And the max response [12, 17]?
Answer: -10.3%

Question: What about the outcome [8] of the same molecule?
Answer: inactive

Question: Which results are given for CNCC[C@@H](Oc1ccc(C(F)(F)F)cc1)c1ccccc1?
Answer: activity change, negative = inhibition ([12]; at 57.5 µM (top of the series)): 1.23% (inactive); max response [12, 16]: -30.3%; max response [12, 17]: -28.9%; Potency [13]: inactive; Potency [14]: 4.47 µM (active); Potency [15]: inactive
